Bioassay records deposited in PubChem by Johns Hopkins Ion Channel Center.
KCNQ2 inh: KCNQ2 (rat) channel inhibition; 1.1% of 310,000 active; B-score at 10 µM; CHO-K1 KCNQ2, FluxOR thallium flux, 20 min; hits give low values; O88943;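 active = fluorescence ratio B-score at most minus 3 library SDs, with starting brightness B-score within 2 library SDs, cut at about -5.5 in these data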
KCNQ2 enhance: potentiators of rat KCNQ2 potassium channel; CHO-K1 KCNQ2, FluxOR thallium flux fluorescence; hits give high values; B-score at 10 µM; 0.54% of 310,000 active; AID 2239;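 active = fluorescence ratio B-score at least 3 SD of library B-scores, with initial fluorescence B-score within 3 of them, cut at about 5.3 in these data; same plate scores as AID 2156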;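 also: B-score of peak minus minimum over baseline fluorescence ratio after K+ and Tl+ stimulus; positive B-score means potentiation of KCNQ2 with more thallium influx and brighter signal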
* hit, by the source's call. Rows were chosen to be rich in hits. Some 1.6% of all compounds tested hit in one or more screens of this group.

`CN(C)S(=O)(=O)Nc1ccccc1F` gave KCNQ2 inh inactive and KCNQ2 enhance 0.36.
Cc1cc(NC(=O)CSc2nnc(COc3ccccc3)n2Cc2ccco2)no1 was read as KCNQ2 inh inactive and KCNQ2 enhance 0.85.
COc1cc(-c2nc(C(=O)NCC3CCCO3)cc3c2[nH]c2ccccc23)cc(OC)c1OC (configuration not stated) was read as KCNQ2 inh -6.7* and KCNQ2 enhance -6.7.
Screening COc1cccc(NC(=O)c2cc3cccc(OC)c3o/c2=N\O)c1 returned KCNQ2 inh -7.1* and KCNQ2 enhance -7.1.
`Cn1c(SCC(=O)Nc2ccc(Br)cc2)nc(O)cc1=O` gave KCNQ2 inh inactive and KCNQ2 enhance 1.4.
For CCCCCCC(=O)N/N=C/c1ccco1 the results were KCNQ2 inh inactive and KCNQ2 enhance 10*.
CCCSC1=C(C#N)C(c2cccs2)C(C(=O)Nc2ccccc2)=C(C)N1 (configuration not stated) was read as KCNQ2 inh -8.8* and KCNQ2 enhance -8.8.
O=[N+]([O-])c1ccccc1COc1ccc(Cl)c2cccnc12 was read as KCNQ2 inh inactive.
Screening Cc1cccc(NC(=O)C(Cc2ccccc2)n2cccc2)c1 (configuration not stated) returned KCNQ2 inh -5.7* and KCNQ2 enhance -5.7.
For Cc1cccc(N2CCN(C(=O)Cc3ccccc3[N+](=O)[O-])CC2)c1C the results were KCNQ2 inh inactive.
Screening CC(=O)Nc1cccc(-c2nc3ccccc3[nH]2)c1 returned KCNQ2 inh inactive and KCNQ2 enhance 1.6.
`O=C(C1=C[C@@H](c2csc3ccccc23)C[C@@H](OCc2ccc(CO)cc2)O1)N1CCN(Cc2ccccc2)CC1` gave KCNQ2 inh -6.2* and KCNQ2 enhance -6.2.
For Cc1cc(C(F)(F)F)nc(SCC(=O)Nc2ccccc2)n1 the results were KCNQ2 inh inactive and KCNQ2 enhance 0.13.
`Cc1cc(C)cc(OCC(=O)Nc2ccc3c4c(cccc24)CC3)c1` gave KCNQ2 inh inactive and KCNQ2 enhance 0.25.
Screening Cc1cc(C)c(S(=O)(=O)NCc2ccccn2)cc1C returned KCNQ2 inh inactive.
`NC(=O)CSc1nc2ccccc2c(=O)n1Cc1ccco1` gave KCNQ2 inh inactive.
For O=C(NCc1ccco1)Nc1ccc2snnc2c1 the results were KCNQ2 inh inactive and KCNQ2 enhance 6.1*.
For O=C(Nc1ccc(Oc2ccc(NC(=O)c3ccco3)c(NC(=O)c3ccco3)c2)cc1)c1ccco1 the results were KCNQ2 inh inactive and KCNQ2 enhance 0.23.
`COc1cc(/C=N/NC(=O)COc2ccc([N+](=O)[O-])cc2)ccc1OCC(=O)N1CCOCC1` gave KCNQ2 inh inactive and KCNQ2 enhance 0.9.
Screening COc1ccc(-n2nnnc2SCC(=O)Nc2ccccc2F)cc1 returned KCNQ2 inh inactive and KCNQ2 enhance 0.68.
CC1CCN(C(=O)c2[nH]cnc2C(=O)N[C@@H](C)C(=O)OCc2ccccc2)CC1 was read as KCNQ2 inh inactive.
For Cc1cc(C)n(CCOc2ccc(Br)cc2)n1 the results were KCNQ2 inh inactive.
`COc1cccc(/C=N/NC(=O)CSc2ccccc2C)c1OC` gave KCNQ2 inh inactive.
Screening CCOC(=O)c1c(S(=O)(=O)NCC(=O)NCc2ccc(C)cc2)c(C)n(C)c1C returned KCNQ2 inh inactive.
O=C(CN1CCOCC1)Nc1nc2ccc(F)cc2s1 was read as KCNQ2 inh inactive.
O=C1Cc2ccccc2C(c2ccc(Br)cc2)N1 (configuration not stated) was read as KCNQ2 inh -6.3* and KCNQ2 enhance -6.3.
Screening CCOC(=O)CC1C(=O)NCCN1c1nc2ccc(C)cn2c(=O)c1/C=C1\SC(=S)N(CC(C)C)C1=O (configuration not stated) returned KCNQ2 inh inactive.
Screening Cc1sc(NC(=O)CN(Cc2ccc(F)cc2)C(=O)C(C)(C)C)c(C(N)=O)c1C returned KCNQ2 inh inactive.
`CCOC(=O)C1(Cc2ccccc2)CCCN(Cc2cccc(C(C)=O)c2)C1` (configuration not stated) gave KCNQ2 inh -6* and KCNQ2 enhance -6.
Screening Cc1ccc(Nc2nc(-c3ccccc3)cs2)nc1 returned KCNQ2 inh inactive and KCNQ2 enhance 0.26.
`O=C(/C=C/c1cccs1)c1cc(Br)ccc1OC(=O)N1CCOCC1` gave KCNQ2 inh -6.8* and KCNQ2 enhance -6.8.
`CC1(C)CC(=O)N(c2ccc(Cl)cc2Cl)C(=O)C1` gave KCNQ2 inh inactive and KCNQ2 enhance 1.1.
O=C(c1ccc(Cn2cc([N+](=O)[O-])cn2)o1)N1CCCCCC1 was read as KCNQ2 inh inactive and KCNQ2 enhance 0.12.
For COc1ccc(NC(=O)NNC(=O)CCc2ccc(O)c(O)c2)cc1OC the results were KCNQ2 inh inactive and KCNQ2 enhance 0.79.
For Cc1csc(=O)n1CCC(=O)OCC(=O)Nc1ccc(F)c(F)c1F the results were KCNQ2 inh inactive and KCNQ2 enhance 0.49.
`COc1ccccc1C1CCN(C(=O)c2ccc(C(C)(C)C)cc2)CC1` gave KCNQ2 inh -6.5* and KCNQ2 enhance -6.5.
CCCn1c(/C=C/c2ccccc2)nc2ccccc21 was read as KCNQ2 inh -6.1* and KCNQ2 enhance -6.1.
`COc1cc(C(=O)NC(=S)N(CCc2ccccc2)CCc2ccccc2)cc(OC)c1OC` gave KCNQ2 inh inactive and KCNQ2 enhance 18*.
`Nc1nc(C2CCOCC2)cs1` gave KCNQ2 inh inactive.
Screening COc1ccc2nc(N=Nc3c(O)ccc4ccccc34)sc2c1 returned KCNQ2 inh inactive and KCNQ2 enhance 8.2*.
`CCCC(=O)NCC(c1cccs1)S(=O)(=O)c1ccc(C)cc1` (configuration not stated) gave KCNQ2 inh inactive.
CCC(Sc1nc(-c2ccccc2)c(-c2ccccc2)[nH]1)C(=O)O (configuration not stated) was read as KCNQ2 inh inactive and KCNQ2 enhance 0.97.
Screening Oc1[nH]c2c(Cl)cc(Cl)cc2c1N=NC(=S)NCC1CCCO1 (configuration not stated) returned KCNQ2 inh inactive and KCNQ2 enhance 11*.
`COC(=O)[C@@H]1CC[C@H](C)[C@@H](c2ccc(C)cc2)N1C(=O)c1ccc(/C=N/OC[C@@H](O)COCc2ccco2)cc1` gave KCNQ2 inh inactive.
`Cc1cc(C)n(-c2ccc(Cl)c(C(=O)O)c2)n1` gave KCNQ2 inh inactive.
CCOc1ccc(CSc2nc(C)cc(COC)c2C#N)cc1OCC was read as KCNQ2 inh inactive.
`CN1CCN(S(=O)(=O)c2ccc(Oc3cccc(C(F)(F)F)c3)nc2)CC1` gave KCNQ2 inh inactive and KCNQ2 enhance 0.71.
For C(=N\N(c1ccccc1)c1ccccc1)/c1ccccn1 the results were KCNQ2 inh -6.2* and KCNQ2 enhance -6.2.
Screening OCC1OC(Oc2c[nH]c3ccccc23)C(O)C(O)C1O (configuration not stated) returned KCNQ2 inh inactive and KCNQ2 enhance 0.39.
CCOC(=O)c1c(C)oc2ccc(O)c(CN(C)C)c12 was read as KCNQ2 inh inactive and KCNQ2 enhance 0.06.
COc1cc(CC(=O)OCc2ccccc2F)cc(OC)c1OC was read as KCNQ2 inh inactive.
Screening Cc1nn2c(SCC(=O)c3cccs3)cc(C(C)(C)C)nc2c1-c1ccccc1 returned KCNQ2 inh inactive and KCNQ2 enhance 20*.
